IL-1B inflam inh = qHTS for Inhibitors of Inflammasome Signaling: IL-1-beta AlphaLISA Primary Screen; THP-1 LPS/ATP IL-1B secretion, AlphaLISA, 16 h; hits give low values; activity change, % at 57.5 µM; hit rate 4.7% among 360,000; in the data active = activity change below about -50%; inconclusive = mostly about -30% to -49%
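Secreted IL-1B measured by AlphaLISA bead assay after 16 h compound exposure of THP-1 cells; compounds (final up to 57.5 uM) added 1 h before LPS (250 ng/mL) and ATP (1.25 mM) stimulation; lower signal means less secretion.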
TDP1 cell noCPT = qHTS for Inhibitors of human tyrosyl-DNA phosphodiesterase 1 (TDP1): qHTS in cells in absence of CPT; hit rate 15% among 420,000; DT40 Tdp1-/- hTDP1 cells, no CPT, ATP luminescence, 48 h; Potency, µM (top dose mostly 46.2 µM), inactives show at the highest dose activity change, negative = growth inhibition, hits mostly inhibitors; AID 686978, 2013; note: potency is the fitted concentration of half-maximal effect; nearly all actives have a fitted effect of over 55% in size
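Chicken DT40 Tdp1-/- cells stably complemented with human TDP1 were seeded at 400 cells/well with DMSO in place of 20 nM camptothecin. After compound pinning, cells grew at least 48 hr at 37 °C; viability read by CellTiter-Glo luminescence.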
HT1080 IDH1KD tx = qHTS for induction of synthetic lethality in tumor cells producing 2HG: qHTS for the HT-1080-IDH1KD cell line; AID 686971, 2013; hit rate 2% among 360,000; HT-1080 IDH1 knockdown viability, ATP luminescence, 48 h; Potency, µM (series often up to 46.1 µM), without a hit: at the highest dose activity, negative = toxicity, usual class: cytotoxic;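 note: potency is the fitted concentration of half-maximal effect; 0% = DMSO wells and -100% = cell-free medium wells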
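After a 2 h attachment period, IDH1KD HT-1080 cells took pin-transferred compound for 48 h at 37 °C; ATP-based luminescence after 10 min room-temperature reagent incubation reported viability.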
DT40 TDP1 CPT = qHTS for Inhibitors of human tyrosyl-DNA phosphodiesterase 1 (TDP1): qHTS in cells in presence of CPT; chicken DT40 Tdp1-/-;hTDP1 cells + 20 nM CPT, ATP luminescence, 48 h; Potency, µM (titrated, usually from 46.2 µM), for the others: at the highest dose activity change, negative = growth inhibition, hits mostly inhibitors; hit rate 12% among 420,000; AID 686979, 2013; note: potency is the fitted concentration of half-maximal effect; nearly all actives have a fitted effect of over 55% in size
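Cell growth measured by CellTiter-Glo luminescence after a minimum 48 h, 37 C compound exposure with 20 nM CPT in Tdp1-knockout DT40 cells stably expressing hTDP1, seeded 400/well; qHTS titration format.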
HT1080NT lethal = qHTS for induction of synthetic lethality in tumor cells producing 2HG: qHTS for the HT-1080-NT fibrosarcoma cell line | Potency, µM (titrated, usually from 46.1 µM), inactives show at the top dose activity, negative = less viability, most hits filed as cytotoxic | HT-1080-NT fibrosarcoma viability, CellTiter-Glo ATP luminescence, 48 h | hit rate 1.6% among 360,000 | AID 686970, 2013;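 note: NT is the 2HG producing partner of a matched IDH1 knockdown line; potency is the fitted concentration of half-maximal effect; 0% = DMSO-treated cells and -100% = media-only wells without cells; nearly all actives have a fitted effect of over 55% in size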
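HT-1080-NT fibrosarcoma cells (2HG-overproducing), 750 cells/well in RPMI with 5% FBS, dosed after 2 h and incubated 48 h at 37C. CellTiter-Glo luminescence normalized to DMSO and no-cell wells; concentration-response curves fitted and classed.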
ELG1 DNA repair = qHTS screen for small molecules that inhibit ELG1-dependent DNA repair in human embryonic kidney (HEK293T) cells expressing luciferase-tagged ELG1; Potency, µM (series often up to 46.1 µM), without a hit: top-dose activity change, negative = inhibition, actives largely listed as inhibitors; HEK293T ELG1-luciferase reporter, luminescence, 16 h; DNA damage induced by 5-fluorouridine; hit rate 2.3% among 330,000; AID 504467, 2011; note: potency is the fitted concentration of half-maximal effect; nearly all actives have a fitted effect of over 55% in size
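Cells (2,000 per well) received 5-fluorouridine plus test compound or DMSO and were incubated 16 hr at 37 °C, 5% CO2. Luciferase activity was read by luminescence 30 min after ONE-Glo addition; signal suppression marked inhibition of damage-induced ELG1 function.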
* hit, by the source's call; ? = inconclusive; · = not tested or not shown. Compounds with a hit are over-represented: about 19% of the library has one in this group of screens. Unless noted, calls come from the whole dose curve; as a rule, active = well fitted curve in the direction sought with a large enough effect; inconclusive = small, poorly fitted or top-dose-only effect, or another doubt; inactive = no such curve, though single readings can be large; an effect the other way counts as inactive or inconclusive. Unless noted, % is set by controls: 0 for no effect and ±100 for the full control effect.

SMILES | IL-1B inflam inh | TDP1 cell noCPT | HT1080 IDH1KD tx | DT40 TDP1 CPT | HT1080NT lethal | ELG1 DNA repair
COc1ccccc1NC(=O)c1ccccc1C(=O)Nc1ccccc1OC | -67* | ? | -3% | ? | -5% | -15%
NS(=O)(=O)c1ccc(NC(=O)CN2C(=O)COc3ccc(Cl)cc32)cc1 | · | -13% | · | -14% | · | ·
COc1ccc(-c2cc3nc4ccccc4n3c(N)c2C#N)cc1 | 0 | -11% | -15% | -14% | -7% | ?
COc1ccc(N(C)S(=O)(=O)c2cccc(C(=O)Nc3ccc(N4CCOCC4)cc3)c2)cc1 | -13 | 23µM* | -27% | 18µM* | -8% | ?
N#C/C(=C\c1cccc(O)c1)c1nc2ccccc2o1 | 12 | -17% | -6% | -7% | -5% | 20%
CCCCCOc1ccc(NS(C)(=O)=O)cc1 | -13 | -23% | -11% | 0% | 1% | ?
COc1cccc(-c2cn3c(n2)sc2cc(C(=O)NCc4cccs4)ccc23)c1 | · | 6.5µM* | · | 13µM* | · | ·
CCC1NC(=O)c2cc3ccccc3cc2-n2c1nc1ccc(OC)cc1c2=O (stereo not drawn) | -29 | ? | 0% | ? | -7% | ·
Cc1cc(N2CCN(c3ccc([N+](=O)[O-])c4cccnc34)CC2)c2ccccc2n1 | -94* | 5.8µM* | ? | 8.2µM* | ? | ?
Cn1c(=O)c2c(ncn2CCOc2cccc(Br)c2)n(C)c1=O | 32 | 9.2µM* | -14% | 8.2µM* | ? | 8.2µM*
CCOC(=O)c1cnc2c(ccc3ccccc32)c1Nc1ccc(OCC)cc1 | · | -27% | · | ? | · | ·
Cc1ccccc1-n1ncc2c1CC(C)(C)CC2NC(=O)CCC(F)(F)F (stereo not drawn) | 6 | ? | 16% | -11% | 18% | 5%
COc1cc(/C=c2/sc3nc(-c4ccccc4)c(-c4ccccc4)n3c2=O)cc(OC)c1OC | 3 | 10µM* | 0% | 6.5µM* | 1% | 2%
Cn1c(=O)c2c(ncn2CC(=O)N2CCN(c3ccc([N+](=O)[O-])cc3)CC2)n(C)c1=O | 33 | ? | -14% | 5% | -13% | ?
C=C1OC(CO)(n2cnc3c(N)ncnc32)C(O)C1O (stereo not drawn) | · | ? | · | 4% | · | ·
COCCCNC(=O)C1CCCN(S(=O)(=O)c2ccc3c(c2)oc(=O)n3C)C1 (stereo not drawn) | · | -2% | · | -15% | · | ·
CCOC(=O)c1cnc2c(ccc3ccccc32)c1Nc1cccc(OC)c1 | · | 26µM* | · | ? | · | ·
CSc1cccc(NC(=O)CN(c2cccc(C)c2)S(C)(=O)=O)c1 | -16 | ? | -2% | 18µM* | -3% | -6%
N#CC1=C(Nc2ccccc2Cl)SC(c2ccccc2O)NC1=O (stereo not drawn) | -1 | ? | 1% | 21µM* | 5% | ?
CCOC(=O)C1=C(C)Nc2sc(C(=O)c3ccc(F)cc3)c(N)c2C1c1ccc(C(=O)OC)cc1 (stereo not drawn) | -10 | 12µM* | -15% | 18µM* | -3% | 5.2µM*
CC(C)(C)c1ccc(C(=O)O/N=C(\N)c2ccccc2)cc1 | 7 | 13µM* | 2% | ? | 1% | ?
COCCNC(=O)C1(C)CCN(Cc2ccc(C(C)C)cc2)C1 (stereo not drawn) | 1 | 21µM* | 19% | ? | 22% | ·
CN(CC1CCCO1)S(=O)(=O)c1ccc(C(=O)Nc2nnc(-c3ccccc3)o2)cc1 (stereo not drawn) | 100 | 8.2µM* | ? | 18µM* | ? | ?
CCc1cccc(C)c1NC(=O)CN1C(=O)NC(CCc2ccccc2)C1=O (stereo not drawn) | 3 | 2% | 0% | 1% | 3% | -8%
CCOC(=O)c1cnc(-n2nc(C)cc2C)nc1NNc1nc(-c2ccccc2)cc(-c2ccccc2)n1 | 23 | 3.3µM* | ? | 3.7µM* | ? | 5.2µM*
SMILES | IL-1B inflam inh | TDP1 cell noCPT | HT1080 IDH1KD tx | DT40 TDP1 CPT | HT1080NT lethal | ELG1 DNA repair
O=C(Nc1ccc(F)cc1F)C1CCN(c2ncnc3c2sc2cccc(F)c23)CC1 | 27 | 16µM* | -3% | 6.5µM* | 0% | 3%
CNC(=O)c1nn(-c2ccc(C)cc2)ccc1=O | 21 | 8% | 13% | 5% | 3% | ?
Cc1ccc2c(c1)C(=O)N1[C@H]3c4cc(C)ccc4OC[C@@H]3[C@H](c3ccccc3)[C@]1(C)C(=O)N2 | -53* | 13µM* | 7.3µM* | 12µM* | ? | -15%
Nc1ccc(N2CCOCC2)c(S(=O)(=O)Nc2cc(Cl)ccc2Cl)c1 | 38 | 1% | -22% | -2% | -22% | 8%
O=C(CN1C(=O)NC2(CCCC2)C1=O)N1CCc2ccccc2C1 | 19 | 9% | 18% | 15% | 19% | -10%
COc1cc(Nc2nc3c(S(=O)(=O)c4cccc(Cl)c4)nnn3c3ccsc23)cc(OC)c1 | · | 7.3µM* | · | 9.2µM* | · | ·
COc1ccccc1NC(=O)C(C)Sc1nnc2ccccn12 (stereo not drawn) | -3 | ? | 1% | 0% | -1% | 23%

Screening data: PubChem BioAssay, National Center for Advancing Translational Sciences (NCATS)
